High-throughput results: PubChem, several laboratories
Shown are actives, neighbours in structure and some others; about 1.1% of the full set was active somewhere.
RN4220 kill: kills Staphylococcus aureus RN4220; S. aureus RN4220 growth, OD600, 16 h; inhibition, % (test concentration not listed); 0.33% of 330,000 active; AID 1259311; in the data active = inhibition above about 85%;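 note: plate controls were untreated cells for no effect and reference antibiotic for full effect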
Sa ugtP lethal: growth inhibition of S. aureus ugtP deletion strain; 0.54% of 330,000 active; S. aureus RN4220 ugtP deletion, OD600 growth, 16 h; growth inhibition, % (no concentration beside the values); in the data active = growth inhibition above about 68%;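 note: plate controls were untreated wells for no effect and antibiotic for full effect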
Mtb hypoxia inh: inhibitors of hypoxia-regulated fluorescent reporter in Mycobacterium tuberculosis; M. tuberculosis hypoxia-regulated fluorescent reporter, fluorescence; 0.1% of 300,000 active; AID 1159583; fluorescence inhibition, % (concentration not given with the values); in the data active = fluorescence inhibition mostly above about 23%, no sharp cut-off; inactive = mostly below about 17%
SSB-PriA inh: blocks PriA binding to SSB C-terminal tail; 0.6% of 430,000 active; AID 1272365; AlphaScreen SSBct-PriA binding, biotinylated peptide; inhibition, % at 33 µM; in the data active = inhibition mostly above about 37%, no sharp cut-off; inactive = mostly below about 20%;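 note: plate controls were negative control peptide for no effect and reference peptide for full effect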
Numbers without * were called inactive; · = no result shown; + = active, no number; ! = a repeat was not active.

SMILES | RN4220 kill | Sa ugtP lethal | Mtb hypoxia inh | SSB-PriA inh
COc1ccc(-c2nc(C#N)c(N3CCN(c4ccccc4)CC3)o2)cc1 | 5 | -10 | -6 | 15
Cc1cccc(N=C2NN=C(c3ccccc3F)CS2)c1C | 4 | 7 | 17 | 44*
COc1ccc(NC(=O)CN2CCN(CC(=O)Nc3ccc(OC)c(OC)c3)CC2)cc1 | -1 | -6 | · | 4
Cc1nn(-c2nc3ccccc3[nH]2)c(N)c1-c1ccc(Cl)cc1 | 57 | 95* | 1 | 2
CC1CC(C)CN(c2oc(-c3ccccc3F)nc2C#N)C1 (configuration not stated) | 5 | 9 | 2 | 50*
N=C(N)c1ccc(N=Nc2c(O)ccc3c2[nH]c2ccccc23)cc1 | · | · | · | 82*
CC(C)(C)c1csc(NN=Cc2ccc(O)cc2)n1 | 16 | 25 | 34* | 19
COc1ccc(S(=O)(=O)NC[C@H](OC)c2ccc(C)s2)c(C)c1 | · | · | · | -9
CCCCCc1cc(=O)oc2c(C(CCN3CCCC(C)C3)c3ccc4c(c3)OCO4)c(OC)cc(OC)c12 (configuration not stated) | · | · | · | 31
COc1ccccc1NC(=O)Nc1nc(CC(=O)Nc2ccc(N(C)C)cc2)cs1 | -2 | -1 | · | 74*
O=C(Nc1ccc2c(c1)OCO2)c1ccc(N2CCCC2)c([N+](=O)[O-])c1 | 3 | -8 | -1 | 39*
CN(C)c1ccc(C=NN2C(=S)SC(C)(C)C2N(O)C(=O)Nc2ccc([N+](=O)[O-])cc2)cc1 (configuration not stated) | -5 | -5 | · | 45*
CCCc1cc(=O)n2[nH]cc(-c3ccc(Cl)cc3)c2n1 | 99* | 99* | -1 | -7
CCCN1CCCc2cc(CCNC(=O)C(=O)Nc3cc(F)ccc3F)ccc21 | · | · | · | 35
COc1cc(/C=C/c2nc3ccccc3c(=O)n2-c2cccc(O)c2)ccc1O | 99* | 99* | 4 | -4
Cc1cccc(OCC(=O)Nc2ccc3c(c2)C(=O)NCCO3)c1 | · | · | · | -2
CC(C)[C@H](NC(N)=O)C(=O)NCCc1ccc(Cl)cc1 | 1 | 7 | 7 | 39*
CCNC(=S)NNC(=O)c1cc(-c2ccc(OC)cc2)nc2ccccc12 | 5 | 1 | 9 | -7
O=C(Nc1nc(-c2ccccc2)cs1)c1ccccc1F | -3 | -13 | -2 | -24
COc1ccccc1Nc1c2c(nc3ccc(N)cc13)CCCC2 | 4 | 11 | 1 | 53*
O=C(COc1ccc(F)cc1)Nc1ccc2c(c1)N(C(=O)c1cccs1)CC2 | · | · | · | 5
O=c1[nH]sc2cc(F)ccc12 | 98* | 87* | 4 | -4
Cc1cc2cc(CNS(=O)(=O)N(C)C)ccc2[nH]1 | -7 | -5 | 5 | 46*!
CC(=O)Nc1ccc2nc(NC(=O)c3ccc([N+](=O)[O-])o3)sc2c1 | 18 | 98* | 14 | -1
COc1cc(OC)c2c(C)cc(=O)oc2c1C(CCN1CCOCC1)c1ccc(N(C)C)cc1 (configuration not stated) | 5 | 2 | 9 | 45*
SMILES | RN4220 kill | Sa ugtP lethal | Mtb hypoxia inh | SSB-PriA inh
O=C(CSc1cccc2cccnc12)Nc1ccccc1 | · | · | · | 44
CC1=C(C(=O)OCc2ccccc2)N2C(=O)[C@@H](NC(=O)COc3ccccc3)[C@H]2SC1 | 11 | 8 | 0 | -8
Cc1[nH]n2c(=O)cc(C(C)C)nc2c1-c1ccccc1 | -3 | -5 | 2 | -6
COC(=O)[C@@H]1C[C@H]2CC[C@H](O)C[C@H]2N1Cc1ccc(C(C)(C)C)cc1 | · | · | · | 101*
CCC(=O)NC(c1cccs1)c1cc([N+](=O)[O-])c2cccnc2c1O (configuration not stated) | 96* | 98* | 3 | 75
Cc1nnc2sc(SCc3ccc(Cl)c(Cl)c3)nn2c1=O | · | · | · | -9
CCCN1CCCc2cc(CCNS(=O)(=O)c3ccc(NC(=O)C(C)C)cc3)ccc21 | · | · | · | 60*
COc1ccc(Nc2ccnc(Nc3ccc(OC)cc3)n2)cc1 | 3 | -15 | 2 | 45*
NS(=O)(=O)c1ccc(NN=C2CCCc3ccccc32)c([N+](=O)[O-])c1 | 11 | 6 | 21 | 10
COc1ccc(C(=O)Nc2ccc(-c3csc(-c4ccccc4)n3)cc2)cc1OC | · | · | · | -3
CS(=O)(=O)N1CCN(c2ccc(NC(=S)NC(=O)c3ccc4c(c3)OCO4)cc2)CC1 | 7 | 93* | -2 | -12
CS(=O)(=O)N1CCN(c2ccccc2NC(=O)c2ccc([N+](=O)[O-])o2)CC1 | 100* | 88 | 9 | -16
Cn1c(=O)oc2cc(S(=O)(=O)N3CCCC(C(=O)NCc4ccc5c(c4)OCO5)C3)ccc21 (configuration not stated) | -1 | -24 | -7 | -19
Cc1nnc(SCC2=C(C(=O)O)N3C(=O)C(NC(=O)COc4ccc(F)cc4)C3SC2)s1 (configuration not stated) | 100* | 97* | · | -1
CC(=O)N1CCC(C(=O)NCc2cncc(-c3cccs3)c2)CC1 | · | · | · | -12
Cc1[nH]c(=O)[nH]c(=O)c1CCC(=O)O | · | · | · | 17
CC1CN(c2oc(Cc3cccc4ccccc34)nc2C#N)CC(C)O1 (configuration not stated) | 2 | 3 | 9 | 52*
O=C(Nc1nc(-c2ccccn2)cs1)C12CC3CC(CC(O)(C3)C1)C2 | 6 | -2 | 7 | 76*
O=c1c(SCc2cccc([N+](=O)[O-])c2)nccn1-c1ccc(F)cc1 | · | · | · | 40*
O=c1nc2scc(-c3ccccc3)n2c2ccccc12 | -6 | 91* | 1 | -23
COc1cc(OC)c2ccc(=O)oc2c1C(CCN1CCN(c2ccccc2)CC1)c1ccc(N(C)C)cc1 (configuration not stated) | 7 | 6 | -5 | 55*
CCn1cc(Cl)c(C(=O)Nc2ccccc2C(N)=O)n1 | -2 | 3 | 3 | 45*
Cc1cc(C(=O)Nc2nnc(-c3cc(C)nn3C)o2)on1 | · | · | · | 49*
O=C(CSCc1ccc(Br)cc1)N/N=C/c1ccc(Sc2cccc3cccnc23)o1 | · | · | · | +
Fc1ccccc1Nc1nc(-c2ccccn2)cs1 | · | · | · | 77*
SMILES | RN4220 kill | Sa ugtP lethal | Mtb hypoxia inh | SSB-PriA inh
COc1ccccc1-c1cnn2c(Nc3ccc(NC(C)=O)cc3)cc(C)nc12 | · | · | · | -21
CC(=O)c1ccc(NC(=O)c2ccc(S(=O)(=O)N3CCN(C)CC3)o2)cc1 | · | · | · | -3
Cc1ccc2nc(NC(=O)CSc3nnc(NC(=O)NC(C)(C)C)s3)sc2c1 | · | · | · | 3
CN(C)c1nc(-c2ccccc2)c2cnn(Cc3ccccc3)c2n1 | -7 | 89* | 4 | -47
O=C(Nc1nnc(C2=COCCO2)o1)c1cccc(Cl)c1 | · | · | · | 2
CCOc1ccccc1NC(=O)CN1CCN(c2nccn2-c2cccc(Cl)c2)CC1 | · | · | · | 59*
CC1(C)SC(=S)N(N=Cc2ccc(O)cc2)C1N(O)C(=O)Nc1ccc([N+](=O)[O-])cc1 (configuration not stated) | 10 | -14 | -7 | 28
N#Cc1ccccc1S(=O)(=O)N1CCC(S(=O)(=O)c2ccc(F)cc2)CC1 | · | · | · | 2
CCS(=O)(=O)c1ccc(C(=O)N(CCn2cccn2)c2nc3ccccc3s2)cc1 | · | · | · | -2
